Source: PubChem
NLRP3 yeast inh: blocks the NALP3 inflammasome reconstituted in yeast | AID 2825 | Yeast reconstituted NLRP3/ASC/caspase-1, beta-gal luminescence, 24 h | 330,000 tested, 0.39% active | inhibition, % at 10 µM;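 active = inhibition of 50% or more; inactive = inhibition below 50%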
tim10-1 inh: inhibits growth of tim10-1 mutant yeast; S. cerevisiae tim10-1 ts strain growth, BacTiter-Glo, 24 h; inhibition, % at 20 µM; 330,000 tested, 2.2% active; AID 463190;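 active = inhibition of at least 40%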;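 also: mutant grown at 25 °C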
PfHsp90 set2: inhibits growth of yeast expressing Plasmodium falciparum Hsp90 | 310,000 tested, 0.32% active | inhibition, % at 9.4 µM | AID 504621 | S. cerevisiae expressing PfHsp90, BacTiter-Glo ATP, 48 h; yeast lacking PDR1 and PDR3 efflux regulators;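 active = every replicate shows inhibition above about 80%, whatever the replicate mean, limit read from the data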
tim23-1 inh: inhibits growth of tim23-1 mutant yeast | S. cerevisiae tim23-1 growth, BacTiter-Glo luminescence, 24 h | inhibition, % at 20 µM | 330,000 tested, 1.3% active | AID 463212;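 active = growth inhibition of the mutant yeast at or above 50%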;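 also: temperature-sensitive mutant grown at 25 °C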
NALP1 inh: blocks the NALP1 inflammasome reconstituted in yeast; AID 2071; 280,000 tested, 0.61% active; S. cerevisiae NALP1/ASC/caspase-1 growth, X-gal OD620, 72 h; inhibition, % at 10 µM; in the data active = inhibition mostly above about 24%, no sharp cut-off; inactive = mostly below about 32%
TIM10 inh: growth inhibitors of TIM10 yeast strain; S. cerevisiae TIM10 strain growth, BacTiter-Glo luminescence, 24 h; inhibition, % at 10 µM; 330,000 tested, 1.4% active; AID 463195;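 active = inhibition of 40% or more at the single tested concentration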;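 also: wild-type TIM10 isogenic control strain grown at permissive 25 °C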
NALP3 confirm: NALP3 inhibition confirmation in yeast | inhibition, % at 10 µM | shares compounds with NLRP3 yeast inh | yeast expressing human NALP3, luminescence | 1,300 tested, 81% active; in the data active = inhibition above about 48%
Casp1-ASC yeast: caspase-1-ASC yeast counter-screen hit; AID 488784; yeast expressing Caspase-1-ASC, luminescence counter screen; 1,000 tested, 66% active; inhibition, % at 10 µM; shares compounds with NLRP3 yeast inh
NALP3 yeast rt: confirmation retest of NALP3 inhibitors in yeast; shares compounds with NLRP3 yeast inh; yeast expressing human NALP3, luminescence read-out; inhibition, % at 10 µM; 1,000 tested, 53% active; AID 488794
tim10-1 conf: tim10-1 yeast growth inhibition, confirmed. shares compounds with tim10-1 inh. S. cerevisiae tim10-1 ts strain growth, BacTiter-Glo, 24 h. inhibition, % at 20 µM. 7,400 tested, 56% active. AID 463213;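 active = inhibition of yeast growth at or above a set limit in either of two repeat tests at 20 µM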;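 also: tim10-1 mutant grown at permissive 25 °C to find synthetic lethal compounds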
TIM10 conf: confirmation of TIM10 yeast growth inhibitors | shares compounds with TIM10 inh | AID 463215 | S. cerevisiae tim10 strain growth, BacTiter-Glo luminescence, 24 h | inhibition, % at 10 µM | 4,600 tested, 63% active;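 active = inhibition of yeast growth at or above a set limit in either of two replicates at 10 µM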; also: this counterscreen used the strain with wild-type TIM10
tim23-1 conf: confirmation of tim23-1 mutant yeast growth inhibitors. shares compounds with tim23-1 inh. S. cerevisiae tim23-1 growth, BacTiter-Glo luminescence, 24 h. inhibition, % at 20 µM. 4,400 tested, 83% active. AID 463218;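 active = inhibition above about 39% in either of two replicate wells at 20 µM, limit read from the data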;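 also: temperature-sensitive tim23-1 mutant grown at 25 °C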
Each line names hits and unclear results; the compound was inactive in the other large screens (follow-up assays come after a bar, where shown). Shown are actives, neighbours in structure and some others; about 4.1% of the full set was active somewhere. Rule as the data show it, unless noted: active = inhibition above about 50%; inactive = the rest.

CCCCCCCCCn1c2c(c(=N)c3c1CCC3)CCCC2	NLRP3 yeast inh 68.0, tim10-1 inh 51.5, tim23-1 inh 79.9, TIM10 inh 51.0 | NALP3 confirm 84.6 | Casp1-ASC yeast 53.9 | NALP3 yeast rt 70.2 | tim10-1 conf 55.9 | TIM10 conf 46.2 | tim23-1 conf 83.2
COc1ccc(CCNC(=O)CN(c2ccccc2OC)S(C)(=O)=O)cc1OC	none
O=C(CSC(=S)N1CCCC1)Nc1cc2c(cc1Br)OCCO2	none
COC(=O)c1ccc2c(c1O)C(=O)c1ccccc1C2=O	NLRP3 yeast inh 54, tim10-1 inh 80, tim23-1 inh 77, TIM10 inh 91 | NALP3 confirm 61 | Casp1-ASC yeast 61 | NALP3 yeast rt 52 | tim10-1 conf 75 | TIM10 conf 91 | tim23-1 conf 82
CCCCCCCCCCCCCCCC[n+]1cccc2ccccc21	NLRP3 yeast inh 73.0, tim10-1 inh 97.6, PfHsp90 set2 106.1, tim23-1 inh 96.3, NALP1 inh 98.5, TIM10 inh 89.2 | NALP3 confirm inactive | tim10-1 conf 97.9 | TIM10 conf inactive | tim23-1 conf 97.3
COc1ccc(-n2cc(CN(C)C(C)c3ccncn3)c(-c3cccc(F)c3)n2)cc1 (stereo not drawn)	none (no result: PfHsp90 set2)
COc1ccccc1C(=O)Nc1nc2ccccc2[nH]1	NLRP3 yeast inh 60.0, tim10-1 inh 67.0, PfHsp90 set2 98.7, tim23-1 inh 84.9, TIM10 inh 68.0 | NALP3 confirm 78.0 | Casp1-ASC yeast 79.0 | NALP3 yeast rt inactive | tim10-1 conf 66.3 | TIM10 conf 55.2 | tim23-1 conf 83.4
Cc1nn(Cc2ccc(Cl)c(Cl)c2)c(C)c1NC(=O)c1noc2c1CCCCC2	none (no result: NALP1 inh)
CC(=C/c1ccccc1)/C=N/NC(=O)c1cccs1	NLRP3 yeast inh 55.5, tim23-1 inh 63.7 (no result: PfHsp90 set2) | NALP3 confirm inactive | tim23-1 conf 54.6
N#C/C(=C/c1ccc(OCc2ccccc2)cc1)C(=O)NC1CCCCC1	none
Cc1ccccc1-c1nc2ccccc2[nH]1	none
Cc1ccc(Sc2ccc(NC(=O)CCl)cc2)cc1C	NLRP3 yeast inh 66, tim10-1 inh 50, tim23-1 inh 66, NALP1 inh 57, TIM10 inh 40 | NALP3 confirm 76 | Casp1-ASC yeast 62 | NALP3 yeast rt 66 | tim10-1 conf 52 | TIM10 conf 39 | tim23-1 conf 76
Cc1csc(=NC(=O)c2ccccc2)n1C	NLRP3 yeast inh 61.6, tim23-1 inh 55.3, TIM10 inh 44.3 (no result: PfHsp90 set2) | NALP3 confirm 74.8 | Casp1-ASC yeast 73.2 | NALP3 yeast rt 68.5 | TIM10 conf 37.7 | tim23-1 conf 54.4
O=C(Nc1ccc2c(c1)OCCO2)c1cccc(Br)c1	NLRP3 yeast inh 52.3, tim23-1 inh 56.0 | NALP3 confirm 73.5 | Casp1-ASC yeast 50.5 | NALP3 yeast rt 50.5 | tim23-1 conf 57.9
